{"source": "paper PMC11006913", "assay_in_all_cases": "PBM; 200 nM protein, PBS", "details_in_all_cases": "dsDNA, one strand shown", "key": {"VENTX [1]": {"target": "T1, VENTX (Homo sapiens, UniProt O95231 78-163, R121Q)", "T1 sequence": "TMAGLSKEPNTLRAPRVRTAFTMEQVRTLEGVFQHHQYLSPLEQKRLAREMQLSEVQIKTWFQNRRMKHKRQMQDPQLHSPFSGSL"}, "HOXC9 [2]": {"target": "HOXC9 (Homo sapiens, UniProt P31274 178-260, K195R)", "sequence (P31274 178-260 K195R)": "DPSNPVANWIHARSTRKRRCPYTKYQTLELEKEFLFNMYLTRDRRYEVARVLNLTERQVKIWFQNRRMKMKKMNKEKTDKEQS"}, "PAX4 [3]": {"target": "T2, PAX4 (Homo sapiens, UniProt O43316 9-242, R200K)", "T2 sequence": "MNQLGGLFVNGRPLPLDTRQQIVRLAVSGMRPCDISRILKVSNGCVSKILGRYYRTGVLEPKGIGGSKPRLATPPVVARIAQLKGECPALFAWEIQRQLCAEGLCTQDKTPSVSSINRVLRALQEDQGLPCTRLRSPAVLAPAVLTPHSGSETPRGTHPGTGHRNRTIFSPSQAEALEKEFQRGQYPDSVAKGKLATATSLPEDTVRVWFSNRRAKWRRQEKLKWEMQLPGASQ"}, "HOXC9 [4]": {"target": "HOXC9 (Homo sapiens, UniProt P31274 178-260)", "sequence (P31274 178-260)": "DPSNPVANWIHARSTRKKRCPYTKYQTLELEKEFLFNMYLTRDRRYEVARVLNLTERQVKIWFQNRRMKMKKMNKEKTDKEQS"}, "HOXC9 [5]": {"target": "HOXC9 (Homo sapiens, UniProt P31274 178-260, R193K)", "sequence (P31274 178-260 R193K)": "as the sequence (P31274 178-260) above, with R16K counted along it"}, "PAX4 [6]": {"target": "T3, PAX4 (Homo sapiens, UniProt O43316 9-242, R227W)", "T3 sequence": "T2 sequence with K192R, R219W"}, "VENTX [7]": {"target": "T4, VENTX (Homo sapiens, UniProt O95231 78-163)", "T4 sequence": "T1 sequence with Q44R"}, "VENTX [8]": {"target": "T5, VENTX (Homo sapiens, UniProt O95231 78-163, Y115F)", "T5 sequence": "T1 sequence with Y38F, Q44R"}, "HOXB6 [9]": {"target": "HOXB6 (Homo sapiens, UniProt P17509 132-218, K202E)", "sequence (P17509 132-218 K202E)": "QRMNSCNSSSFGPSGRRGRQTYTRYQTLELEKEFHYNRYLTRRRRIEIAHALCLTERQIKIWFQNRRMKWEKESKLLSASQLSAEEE"}, "HOXC9 [10]": {"target": "HOXC9 (Homo sapiens, UniProt P31274 178-260, R222W)", "sequence (P31274 178-260 R222W)": "as the sequence (P31274 178-260) above, with R45W counted along it"}, "HOXA4": {"target": "HOXA4 (Homo sapiens, UniProt Q00056 201-287, W262F)", "sequence (Q00056 201-287 W262F)": "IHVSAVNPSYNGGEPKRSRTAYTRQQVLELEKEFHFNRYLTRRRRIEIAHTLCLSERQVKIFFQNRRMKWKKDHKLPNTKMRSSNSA"}, "HOXB6 [11]": {"target": "HOXB6 (Homo sapiens, UniProt P17509 132-218)", "sequence (P17509 132-218)": "as the sequence (P17509 132-218 K202E) above, with E71K counted along it"}, "HOXB9 [12]": {"target": "HOXB9 (Homo sapiens, UniProt P17482 171-250, T197M)", "sequence (P17482 171-250 T197M)": "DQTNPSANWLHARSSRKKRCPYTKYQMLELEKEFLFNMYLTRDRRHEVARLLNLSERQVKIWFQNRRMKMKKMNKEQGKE"}, "SIX6 [13]": {"target": "T6, SIX6 (Homo sapiens, UniProt O95475 114-200, L167I)", "T6 sequence": "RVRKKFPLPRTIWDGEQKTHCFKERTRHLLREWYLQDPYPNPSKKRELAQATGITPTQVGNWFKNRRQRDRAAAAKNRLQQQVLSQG"}, "SIX6 [14]": {"target": "T7, SIX6 (Homo sapiens, UniProt O95475 114-200, L143V)", "T7 sequence": "T6 sequence with L30V, I54L"}, "SIX6 [15]": {"target": "T8, SIX6 (Homo sapiens, UniProt O95475 114-200, H141N)", "T8 sequence": "T6 sequence with H28N, I54L"}, "SIX6 [16]": {"target": "T9, SIX6 (Homo sapiens, UniProt O95475 114-200, T165P)", "T9 sequence": "T6 sequence with T52P, I54L"}, "SIX6 [17]": {"target": "T10, SIX6 (Homo sapiens, UniProt O95475 114-200, L167M)", "T10 sequence": "T6 sequence with I54M"}, "SIX6 [18]": {"target": "T11, SIX6 (Homo sapiens, UniProt O95475 114-200, L143M)", "T11 sequence": "T6 sequence with L30M, I54L"}, "SIX6 [19]": {"target": "T12, SIX6 (Homo sapiens, UniProt O95475 114-200, L143I)", "T12 sequence": "T6 sequence with L30I, I54L"}, "SIX6 [20]": {"target": "T13, SIX6 (Homo sapiens, UniProt O95475 114-200, T165G)", "T13 sequence": "T6 sequence with T52G, I54L"}, "HOXB9 [21]": {"target": "HOXB9 (Homo sapiens, UniProt P17482 171-250)", "sequence (P17482 171-250)": "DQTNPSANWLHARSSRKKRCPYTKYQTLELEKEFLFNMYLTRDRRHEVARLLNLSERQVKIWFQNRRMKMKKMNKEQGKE"}, "SIX6 [22]": {"target": "T14, SIX6 (Homo sapiens, UniProt O95475 114-200, T139Q)", "T14 sequence": "T6 sequence with T26Q, I54L"}, "MSX2 [23]": {"target": "MSX2 (Homo sapiens, UniProt P35548 130-214, R199I)", "sequence (P35548 130-214 R199I)": "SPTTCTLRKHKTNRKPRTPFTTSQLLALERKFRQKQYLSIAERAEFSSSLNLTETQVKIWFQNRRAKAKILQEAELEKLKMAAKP"}, "SIX6 [24]": {"target": "T15, SIX6 (Homo sapiens, UniProt O95475 114-200, T165A)", "T15 sequence": "T6 sequence with T52A, I54L"}, "MSX2 [25]": {"target": "MSX2 (Homo sapiens, UniProt P35548 130-214)", "sequence (P35548 130-214)": "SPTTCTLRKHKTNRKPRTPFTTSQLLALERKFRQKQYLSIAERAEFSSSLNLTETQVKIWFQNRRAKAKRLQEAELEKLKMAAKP"}, "SIX6 [26]": {"target": "T16, SIX6 (Homo sapiens, UniProt O95475 114-200, L167V)", "T16 sequence": "T6 sequence with I54V"}, "SIX6 [27]": {"target": "T17, SIX6 (Homo sapiens, UniProt O95475 114-200)", "T17 sequence": "T6 sequence with I54L"}, "SIX6 [28]": {"target": "T18, SIX6 (Homo sapiens, UniProt O95475 114-200, T165I)", "T18 sequence": "T6 sequence with T52I, I54L"}, "HOXB9 [29]": {"target": "HOXB9 (Homo sapiens, UniProt P17482 171-250, R186Q)", "sequence (P17482 171-250 R186Q)": "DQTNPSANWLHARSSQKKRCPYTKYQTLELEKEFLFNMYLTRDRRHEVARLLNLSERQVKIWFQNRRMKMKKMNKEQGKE"}, "MSX2 [30]": {"target": "MSX2 (Homo sapiens, UniProt P35548 130-214, F161Y)", "sequence (P35548 130-214 F161Y)": "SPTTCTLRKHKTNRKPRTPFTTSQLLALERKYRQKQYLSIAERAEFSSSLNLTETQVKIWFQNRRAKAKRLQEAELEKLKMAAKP"}}, "note": "Where a chain is given by its changes, count along the chain named."}
{"sequence": "ACGCATTA", "values": [{"measurement": "binding signal", "setting": "VENTX [1]", "value": "10.4 upbm affinity estimate (log intensity, higher = more binding, comparable within an allelic series)"}, {"measurement": "binding signal", "setting": "HOXC9 [2]", "value": "11.2 upbm affinity estimate (log intensity, higher = more binding, comparable within an allelic series)"}, {"measurement": "binding signal", "setting": "PAX4 [3]", "value": "11.6 upbm affinity estimate (log intensity, higher = more binding, comparable within an allelic series)"}, {"measurement": "binding signal", "setting": "HOXC9 [4]", "value": "11.2 upbm affinity estimate (log intensity, higher = more binding, comparable within an allelic series)"}, {"measurement": "binding signal", "setting": "HOXC9 [5]", "value": "11.2 upbm affinity estimate (log intensity, higher = more binding, comparable within an allelic series)"}, {"measurement": "binding signal", "setting": "PAX4 [6]", "value": "10.9 upbm affinity estimate (log intensity, higher = more binding, comparable within an allelic series)"}]}
{"sequence": "AGTTAATG", "values": [{"measurement": "binding signal", "setting": "VENTX [1]", "value": "11.5 upbm affinity estimate (log intensity, higher = more binding, comparable within an allelic series)"}, {"measurement": "binding signal", "setting": "HOXC9 [2]", "value": "12.5 upbm affinity estimate (log intensity, higher = more binding, comparable within an allelic series)"}, {"measurement": "binding signal", "setting": "VENTX [7]", "value": "12.4 upbm affinity estimate (log intensity, higher = more binding, comparable within an allelic series)"}, {"measurement": "binding signal", "setting": "VENTX [8]", "value": "11.4 upbm affinity estimate (log intensity, higher = more binding, comparable within an allelic series)"}, {"measurement": "binding signal", "setting": "HOXB6 [9]", "value": "9.94 upbm affinity estimate (log intensity, higher = more binding, comparable within an allelic series)"}, {"measurement": "binding signal", "setting": "HOXC9 [4]", "value": "12.5 upbm affinity estimate (log intensity, higher = more binding, comparable within an allelic series)"}, {"measurement": "binding signal", "setting": "HOXC9 [5]", "value": "12.5 upbm affinity estimate (log intensity, higher = more binding, comparable within an allelic series)"}, {"measurement": "binding signal", "setting": "HOXC9 [10]", "value": "10.8 upbm affinity estimate (log intensity, higher = more binding, comparable within an allelic series)"}, {"measurement": "binding signal", "setting": "HOXA4", "value": "11.4 upbm affinity estimate (log intensity, higher = more binding, comparable within an allelic series)"}, {"measurement": "binding signal", "setting": "HOXB6 [11]", "value": "11.7 upbm affinity estimate (log intensity, higher = more binding, comparable within an allelic series)"}]}
{"sequence": "GCGCGCCC", "values": [{"measurement": "binding signal", "setting": "VENTX [1]", "value": "8.19 upbm affinity estimate (log intensity, higher = more binding, comparable within an allelic series)"}, {"measurement": "binding signal", "setting": "HOXB9 [12]", "value": "8.46 upbm affinity estimate (log intensity, higher = more binding, comparable within an allelic series)"}, {"measurement": "binding signal", "setting": "SIX6 [13]", "value": "8.73 upbm affinity estimate (log intensity, higher = more binding, comparable within an allelic series)"}, {"measurement": "binding signal", "setting": "VENTX [7]", "value": "8.26 upbm affinity estimate (log intensity, higher = more binding, comparable within an allelic series)"}, {"measurement": "binding signal", "setting": "SIX6 [14]", "value": "8.71 upbm affinity estimate (log intensity, higher = more binding, comparable within an allelic series)"}, {"measurement": "binding signal", "setting": "SIX6 [15]", "value": "8.79 upbm affinity estimate (log intensity, higher = more binding, comparable within an allelic series)"}, {"measurement": "binding signal", "setting": "SIX6 [16]", "value": "8.94 upbm affinity estimate (log intensity, higher = more binding, comparable within an allelic series)"}, {"measurement": "binding signal", "setting": "VENTX [8]", "value": "8.22 upbm affinity estimate (log intensity, higher = more binding, comparable within an allelic series)"}, {"measurement": "binding signal", "setting": "SIX6 [17]", "value": "8.76 upbm affinity estimate (log intensity, higher = more binding, comparable within an allelic series)"}, {"measurement": "binding signal", "setting": "SIX6 [18]", "value": "8.75 upbm affinity estimate (log intensity, higher = more binding, comparable within an allelic series)"}, {"measurement": "binding signal", "setting": "SIX6 [19]", "value": "8.78 upbm affinity estimate (log intensity, higher = more binding, comparable within an allelic series)"}, {"measurement": "binding signal", "setting": "SIX6 [20]", "value": "8.82 upbm affinity estimate (log intensity, higher = more binding, comparable within an allelic series)"}, {"measurement": "binding signal", "setting": "HOXB9 [21]", "value": "8.66 upbm affinity estimate (log intensity, higher = more binding, comparable within an allelic series)"}, {"measurement": "binding signal", "setting": "SIX6 [22]", "value": "8.77 upbm affinity estimate (log intensity, higher = more binding, comparable within an allelic series)"}, {"measurement": "binding signal", "setting": "MSX2 [23]", "value": "9.61 upbm affinity estimate (log intensity, higher = more binding, comparable within an allelic series)"}, {"measurement": "binding signal", "setting": "SIX6 [24]", "value": "8.75 upbm affinity estimate (log intensity, higher = more binding, comparable within an allelic series)"}, {"measurement": "binding signal", "setting": "MSX2 [25]", "value": "9.64 upbm affinity estimate (log intensity, higher = more binding, comparable within an allelic series)"}, {"measurement": "binding signal", "setting": "SIX6 [26]", "value": "8.91 upbm affinity estimate (log intensity, higher = more binding, comparable within an allelic series)"}, {"measurement": "binding signal", "setting": "SIX6 [27]", "value": "8.8 upbm affinity estimate (log intensity, higher = more binding, comparable within an allelic series)"}, {"measurement": "binding signal", "setting": "SIX6 [28]", "value": "8.71 upbm affinity estimate (log intensity, higher = more binding, comparable within an allelic series)"}, {"measurement": "binding signal", "setting": "HOXB9 [29]", "value": "8.61 upbm affinity estimate (log intensity, higher = more binding, comparable within an allelic series)"}, {"measurement": "binding signal", "setting": "MSX2 [30]", "value": "9.62 upbm affinity estimate (log intensity, higher = more binding, comparable within an allelic series)"}]}
